Measured values from PubChem BioAssay (NCI).
About 83,000 compounds went through this panel and 20% of them were active in at least one assay; those are over-represented in the sample as a whole.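 Compound tested at a single concentration for 48 hours in 96-well plates; a percent growth value below 10 was scored as active.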 The source made the active and inactive calls.

test system: NCI-H322M lung; assay: NCI-60 one-dose screen, 48 h (100 = growth as untreated, 0 = no growth, -100 = all killed); conditions: 10 µM unless noted
Experimental: Growth inhibition of the NCI-H322M human Non-Small Cell Lung tumor cell line is measured as a screen for anti-cancer activity. Cells are grown in 96 well plates and exposed to the test compound for 48 hours. Compounds are tested at a single concentration, which is 10^-5 M for most compounds. The reported endpoint is percent growth (GI% or GIPRCNT), where numbers from 0 - 100% represent growth inhibition, and numbers from -100% - 0 represent cell death. For example, a value of 40 represents 60% growth inhibition. A value of 0 means no net growth occurred over the course of the experiment. A value of -40 indicates 40% of cells at the beginning of the experiment died by the end of the experiment. A value of -100 means all cells are dead at the end of the experiment.
NCI-60 Human Tumor Cell Lines Screen was performed using the standard one-dose NCI protocol, which is described in more detail at https://dtp.cancer.gov/discovery_development/nci-60/default.htm.
Compounds with GIPRCNT values below 10 were considered active. Activity score was based on GIPRCNT using the following formula: […]
Score is 0 for GIPRCNT values of 100 or above, 50 for GIPRCNT values of 0, and 100 for GIPRCNT values of -100.

Structure (SMILES)	growth
O=C(CCc1nnc(Cn2cncn2)o1)c1nc2ccccc2[nH]1	115% (inactive)
CC1=CSC2=NCCN12	118% (inactive)
O=C(Nc1ccc(Nc2ccncc2)cc1)c1ccc(Nc2ccnc3ccc([N+](=O)[O-])cc23)cc1[N+](=O)[O-]	89.5% (inactive)
CC(=O)O[C@H]1C(=O)[C@@]2(C)C([C@H](OC(=O)c3ccccc3)[C@]3(O)C[C@H](OC(=O)[C@H](O)[C@@H](NC(=O)c4ccccc4)c4ccccc4)C(C)=C1C3(C)C)[C@]1(OC(C)=O)CO[C@@H]1C[C@@H]2O (stereo not given in full)	28.1% (inactive)
COc1ccc(-c2noc(N)c2-c2cc(OC)c3c(c2)OCO3)cc1	57.5% (inactive)
CO[C@H]1/C=C/O[C@@]2(C)Oc3c(C)c(O)c4c(O)c(c(/C=N/N5CCN(C)CC5)c(O)c4c3C2=O)NC(=O)/C(C)=C\C=C\C(C)[C@H](O)[C@@H](C)[C@@H](O)[C@@H](C)[C@@H](OC(C)=O)[C@@H]1C (stereo not given in full)	112% (inactive)
CN1CCN(CC(=O)Nc2nc3c(s2)Nc2cc(Cl)c(Cl)cc2NC3=O)CC1	94.1% (inactive)
COc1cc(-c2cc(C(=O)Nc3nc4ccccc4s3)nc3cc(-c4ccccc4)nn23)cc(OC)c1OC	90.9% (inactive)
COc1cc2cn3c4ccc(O)cc4nc(N)c3c2cc1OC	28.7% (inactive)
CCC1=C(c2ccc(OC)cc2)C(C)(C)Oc2c1ccc(O)c2CN1CCCC1	47.7% (inactive)
Clc1cccc(Cc2cn3cc(-c4ccccc4)nc3s2)c1	63.5% (inactive)
N#Cc1ccc(NC(=O)Nc2ccc(Oc3ccc(NC(=O)Nc4ccc(C#N)cc4)cc3)cc2)cc1	61.8% (inactive)
O=C(Nc1ccncc1)C(=O)c1cn(S(=O)(=O)c2cccc(F)c2)c2ccccc12	101% (inactive)
ClC1C2CC(c3ccccc32)C1Cl (stereo not given)	123% (inactive)
CCCC[N+](CCCC)=c1ccc2nc3c(C)cc(N(CC)CC)cc3sc-2c1	27.6% (inactive)
Cc1cc2c(cc1[N+](=O)[O-])NC(CNC(C)C)CC2 (stereo not given)	113% (inactive)
Cc1[nH]n(C(N)=S)c(=O)c1N=Nc1ccc(F)c(Cl)c1	110% (inactive)
Cc1cc(NCCCNc2ccnc3cc(Cl)ccc23)nc(N2CCN(C)CC2)n1	56.4% (inactive)
NC(=O)N/N=C/c1ccc(Br)o1	101% (inactive)
CC(c1cc(Cl)ccc1O)c1cc(Cl)ccc1O	80% (inactive)

Structure (SMILES)	growth
Cn1c(=O)c2c(nc(Br)n2CCC(=O)Nc2ccc(F)cc2)n(C)c1=O	106% (inactive)
Cc1c(C(N)=O)sc2c1C(=O)N(Cc1ccccc1)C1=NN=C(c3ccc(Cl)cc3)CN12	38.1% (inactive)
O=C1OCCCCCCCCCC#Cc2ccccc21	126% (inactive)
O=C(OCCBr)c1ccc(Cl)c([N+](=O)[O-])c1	28.6% (inactive)
N#Cc1cccc(/C=C(/C(=O)c2ccccc2)c2ccccc2)c1	77.8% (inactive)
Cc1c(C(N)=O)sc2ncn(Cc3ccccc3)c(=O)c12	79% (inactive)
O=C1/C(=C/c2ccc([N+](=O)[O-])o2)Oc2ccc(Br)cc21	75.6% (inactive)
C[C@]12C[C@H](O)[C@H]3[C@@H](CCC4=CC(=O)CC[C@@]43C)[C@@H]1CC[C@@H]2C(=O)CO	105% (inactive)
S=C1SCN(Cc2ccccc2)CN1Cc1ccco1	112% (inactive)
COc1ccc(OC)c(/C=C/c2nc(=S)n(-c3ccc(Cl)cc3)[nH]2)c1	100% (inactive)
COc1ccc2[nH]cc(/C=C3/C(=O)Nc4ccc(Cl)cc43)c2c1	57.1% (inactive)
O=C(OC[C@H]1O[C@H](OC(=O)c2cc(O)c(O)c(OC(=O)c3cc(O)c(O)c(O)c3)c2)[C@H](OC(=O)c2cc(O)c(O)c(OC(=O)c3cc(O)c(O)c(O)c3)c2)[C@@H](OC(=O)c2cc(O)c(O)c(OC(=O)c3cc(O)c(O)c(O)c3)c2)[C@@H]1OC(=O)c1cc(O)c(O)c(OC(=O)c2cc(O)c(O)c(O)c2)c1)c1cc(O)c(O)c(OC(=O)c2cc(O)c(O)c(O)c2)c1	19.3% (inactive)
CCC[C@H](N[C@@H](C)C(=O)N1[C@H](C(=O)O)C[C@@H]2CCCC[C@@H]21)C(=O)OCC	103% (inactive)
CCN(CC)CCOc1ccc(C2=C(c3ccccc3)CCc3cc(OC)ccc32)cc1	17.6% (inactive)
COc1cc(/C=C/C(=O)c2c(-c3ccc(F)cc3)nc3sc(C)nn23)cc(OC)c1OC	52.6% (inactive)
CC1=NN(c2ccccc2Cl)C(=O)/C1=C\c1cn(S(=O)(=O)c2ccc(C)cc2)c2ccccc12	105% (inactive)
Fc1ccc(-c2nnc(-c3c(-c4ccc(F)cc4)nc4ncccn34)o2)cc1	105% (inactive)
O=C1OCC/C1=C\OCCCO/C=C1\CCOC1=O	100% (inactive)
c1ccc2c(c1)[nH]c1c2cc[n+]2cc3c(cc12)CCCC3	29.8% (inactive)
O=C(Nc1nc(-c2ccc(Cl)cc2)cs1)c1cc(O)c(O)c(O)c1	60.8% (inactive)
